# Laboratory results: publication PMC7862700, “An all-to-all approach to the identification of sequence-specific readers for epigenetic DNA modifications on cytosine”
# Key:
# Test in all cases: DAPPL (digital affinity profiling via proximity ligation, sequencing); 10 mM Tris-HCl pH 7.5, 50 mM NaCl, 1 mM DTT, 4% glycerol, room temperature, 30 min; GST-TFs on glutathione beads, 16-mer random dsDNA library, 0.1% formaldehyde crosslink after washing; high values mean tight binding
# [1] = molecular target: T1, FLI1 (Homo sapiens, UniProt Q01543 1-452); details: protein: recombinant; tags: N-terminal GST; dsDNA, one strand shown
# T1 sequence: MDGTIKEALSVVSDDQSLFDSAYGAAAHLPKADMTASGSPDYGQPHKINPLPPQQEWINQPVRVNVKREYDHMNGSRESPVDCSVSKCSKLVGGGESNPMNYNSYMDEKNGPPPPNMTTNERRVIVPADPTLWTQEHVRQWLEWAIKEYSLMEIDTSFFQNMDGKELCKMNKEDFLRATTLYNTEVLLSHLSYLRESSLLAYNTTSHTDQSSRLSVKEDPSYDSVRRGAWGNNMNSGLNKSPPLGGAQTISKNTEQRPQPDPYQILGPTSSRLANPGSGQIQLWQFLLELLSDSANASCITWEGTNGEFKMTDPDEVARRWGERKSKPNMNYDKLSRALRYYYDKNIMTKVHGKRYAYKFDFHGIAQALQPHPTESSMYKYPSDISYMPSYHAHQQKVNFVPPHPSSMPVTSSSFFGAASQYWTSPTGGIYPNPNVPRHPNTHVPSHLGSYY
# How it was run: (§1)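 Human transcription factors fused to GST were expressed in yeast, captured on glutathione beads, given DNA barcodes and pooled with a GST-only negative control. Pools were incubated with 200 nmole of a 16-mer random double-stranded DNA library in Tris/NaCl/DTT/glycerol buffer at room temperature for 30 min. They were then washed, crosslinked with 0.1% formaldehyde, proximity-ligated (BsaI/T4 ligase, 1 h, 37 °C), PCR-amplified and sequenced on an Illumina NextSeq500. Binding signal is each 6-mer's read frequency for a factor divided by its frequency for the GST control.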
# [2] = molecular target: T2, ELK1 (Homo sapiens, UniProt P19419 1-428); details: protein: recombinant; tags: N-terminal GST; dsDNA, one strand shown
# T2 sequence: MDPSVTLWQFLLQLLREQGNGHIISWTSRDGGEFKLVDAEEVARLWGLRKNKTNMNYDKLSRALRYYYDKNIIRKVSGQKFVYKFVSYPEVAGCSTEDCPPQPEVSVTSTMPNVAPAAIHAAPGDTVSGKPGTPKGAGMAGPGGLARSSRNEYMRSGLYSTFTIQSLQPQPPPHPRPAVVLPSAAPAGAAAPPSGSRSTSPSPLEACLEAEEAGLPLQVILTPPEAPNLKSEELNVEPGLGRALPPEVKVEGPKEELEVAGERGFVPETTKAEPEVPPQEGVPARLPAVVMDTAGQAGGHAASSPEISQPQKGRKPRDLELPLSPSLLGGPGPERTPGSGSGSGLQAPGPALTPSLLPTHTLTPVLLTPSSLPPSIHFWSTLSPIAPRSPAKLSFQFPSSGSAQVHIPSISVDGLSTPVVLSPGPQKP
# How it was run: as §1
# [3] = molecular target: T3, GABPA (Homo sapiens, UniProt Q06546 1-454); details: protein: recombinant; tags: N-terminal GST; dsDNA, one strand shown
# T3 sequence: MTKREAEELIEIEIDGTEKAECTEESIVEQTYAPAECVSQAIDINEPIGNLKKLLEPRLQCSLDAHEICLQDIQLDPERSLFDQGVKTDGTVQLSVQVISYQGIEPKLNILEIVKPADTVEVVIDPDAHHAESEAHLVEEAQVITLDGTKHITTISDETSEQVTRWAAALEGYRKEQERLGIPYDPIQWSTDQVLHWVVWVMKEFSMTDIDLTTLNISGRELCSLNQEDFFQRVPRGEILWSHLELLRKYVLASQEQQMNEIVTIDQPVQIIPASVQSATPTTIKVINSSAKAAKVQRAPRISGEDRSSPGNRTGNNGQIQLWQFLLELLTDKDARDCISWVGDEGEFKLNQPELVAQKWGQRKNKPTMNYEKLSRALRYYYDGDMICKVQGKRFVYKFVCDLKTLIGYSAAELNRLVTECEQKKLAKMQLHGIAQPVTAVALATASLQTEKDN
# How it was run: as §1
# [4] = molecular target: T4, ERG (Homo sapiens, UniProt P11308 1-479); details: protein: recombinant; tags: N-terminal GST; dsDNA, one strand shown
# T4 sequence: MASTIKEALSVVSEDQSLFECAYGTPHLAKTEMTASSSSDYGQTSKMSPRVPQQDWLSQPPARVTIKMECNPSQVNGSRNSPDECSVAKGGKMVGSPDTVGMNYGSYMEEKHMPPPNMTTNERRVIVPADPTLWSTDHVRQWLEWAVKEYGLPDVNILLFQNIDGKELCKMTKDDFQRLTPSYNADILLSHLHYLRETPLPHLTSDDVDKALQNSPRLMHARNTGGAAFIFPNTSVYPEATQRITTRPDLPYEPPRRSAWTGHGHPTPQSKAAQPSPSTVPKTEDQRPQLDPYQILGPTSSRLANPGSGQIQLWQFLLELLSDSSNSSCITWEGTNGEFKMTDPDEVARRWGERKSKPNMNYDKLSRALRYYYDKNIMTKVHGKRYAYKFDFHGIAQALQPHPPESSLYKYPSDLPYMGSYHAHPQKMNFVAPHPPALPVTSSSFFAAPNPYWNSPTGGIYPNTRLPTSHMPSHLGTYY
# How it was run: as §1
# [5] = molecular target: ELF1 (Homo sapiens, UniProt P32519 1-619); details: protein: recombinant; tags: N-terminal GST; dsDNA, one strand shown
# How it was run: as §1
# [6] = molecular target: T5, EHF (Homo sapiens, UniProt Q9NZC4 1-300); details: protein: recombinant; tags: N-terminal GST; dsDNA, one strand shown
# T5 sequence: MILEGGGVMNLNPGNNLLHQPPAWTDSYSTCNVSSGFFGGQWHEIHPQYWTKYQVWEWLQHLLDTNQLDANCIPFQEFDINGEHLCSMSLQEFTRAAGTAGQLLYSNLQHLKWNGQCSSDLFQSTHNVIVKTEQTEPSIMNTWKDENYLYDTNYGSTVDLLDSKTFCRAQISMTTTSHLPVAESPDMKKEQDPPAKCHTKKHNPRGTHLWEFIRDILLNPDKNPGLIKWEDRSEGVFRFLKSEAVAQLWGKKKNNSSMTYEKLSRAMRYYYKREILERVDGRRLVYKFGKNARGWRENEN
# How it was run: as §1
# [7] = molecular target: SPI1 (Homo sapiens, UniProt P17947 1-270); details: protein: recombinant; tags: N-terminal GST; dsDNA, one strand shown
# How it was run: as §1
# [8] = molecular target: SPIB (Homo sapiens, UniProt Q01892 1-262); details: protein: recombinant; tags: N-terminal GST; dsDNA, one strand shown
# How it was run: as §1
# [9] = molecular target: T6, ELK3 (Homo sapiens, UniProt P41970 1-407); details: protein: recombinant; tags: N-terminal GST; dsDNA, one strand shown
# T6 sequence: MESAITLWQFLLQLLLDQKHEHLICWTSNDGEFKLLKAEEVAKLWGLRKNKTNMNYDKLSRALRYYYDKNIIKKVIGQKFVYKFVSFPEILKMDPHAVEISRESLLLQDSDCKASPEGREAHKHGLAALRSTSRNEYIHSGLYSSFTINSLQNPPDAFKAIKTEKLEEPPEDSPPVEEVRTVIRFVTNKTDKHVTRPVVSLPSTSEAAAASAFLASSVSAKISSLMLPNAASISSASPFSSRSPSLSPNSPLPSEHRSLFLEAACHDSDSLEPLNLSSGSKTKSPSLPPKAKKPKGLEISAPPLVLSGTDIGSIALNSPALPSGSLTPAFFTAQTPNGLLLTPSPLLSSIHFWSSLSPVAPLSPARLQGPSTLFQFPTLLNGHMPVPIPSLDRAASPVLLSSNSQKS
# How it was run: as §1
# [10] = molecular target: T7, FEV (Homo sapiens, UniProt Q99581 1-238); details: protein: recombinant; tags: N-terminal GST; dsDNA, one strand shown
# T7 sequence: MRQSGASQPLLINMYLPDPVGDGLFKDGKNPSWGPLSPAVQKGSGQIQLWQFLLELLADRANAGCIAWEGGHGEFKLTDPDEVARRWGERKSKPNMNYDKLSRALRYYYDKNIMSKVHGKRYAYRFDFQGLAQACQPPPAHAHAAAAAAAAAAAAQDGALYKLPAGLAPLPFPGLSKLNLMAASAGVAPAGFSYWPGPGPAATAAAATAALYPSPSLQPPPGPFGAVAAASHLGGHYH
# How it was run: as §1
# [11] = molecular target: ETV5 (Homo sapiens, UniProt P41161 1-510); details: protein: recombinant; tags: N-terminal GST; dsDNA, one strand shown
# How it was run: as §1
# [12] = molecular target: HSF1 (Homo sapiens, UniProt Q00613 1-529); details: protein: recombinant; tags: N-terminal GST; chain copies: 3; dsDNA, one strand shown
# How it was run: as §1
# [13] = molecular target: T8, SPIC (Homo sapiens, UniProt Q8N5J4 1-248); details: protein: recombinant; tags: N-terminal GST; dsDNA, one strand shown
# T8 sequence: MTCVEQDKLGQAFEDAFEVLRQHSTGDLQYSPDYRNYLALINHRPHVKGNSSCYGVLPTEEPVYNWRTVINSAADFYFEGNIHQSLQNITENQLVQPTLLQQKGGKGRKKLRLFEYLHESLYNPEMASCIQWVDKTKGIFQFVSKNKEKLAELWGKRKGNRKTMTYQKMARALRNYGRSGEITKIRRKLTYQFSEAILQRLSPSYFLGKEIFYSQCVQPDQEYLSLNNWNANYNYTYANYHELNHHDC
# How it was run: as §1
# [14] = molecular target: ELF4 (Homo sapiens, UniProt Q99607 1-663); details: protein: recombinant; tags: N-terminal GST; dsDNA, one strand shown
# How it was run: as §1
# [15] = molecular target: T9, ELK4 (Homo sapiens, UniProt P28324-2 1-405); details: protein: recombinant; tags: N-terminal GST; dsDNA, one strand shown
# T9 sequence: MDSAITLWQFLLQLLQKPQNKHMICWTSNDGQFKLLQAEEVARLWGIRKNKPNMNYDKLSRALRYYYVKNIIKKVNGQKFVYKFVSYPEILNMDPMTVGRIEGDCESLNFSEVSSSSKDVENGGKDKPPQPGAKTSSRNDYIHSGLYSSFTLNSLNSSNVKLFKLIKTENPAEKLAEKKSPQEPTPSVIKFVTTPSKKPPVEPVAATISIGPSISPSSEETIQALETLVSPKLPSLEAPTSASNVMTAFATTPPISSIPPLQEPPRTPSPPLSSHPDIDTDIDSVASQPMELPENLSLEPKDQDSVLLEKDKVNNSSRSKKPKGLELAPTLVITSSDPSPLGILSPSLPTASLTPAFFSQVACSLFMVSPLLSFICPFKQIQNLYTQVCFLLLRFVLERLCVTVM
# How it was run: as §1
# [16] = molecular target: T10, ETV2 (Homo sapiens, UniProt O00321 1-342); details: protein: recombinant; tags: N-terminal GST; dsDNA, one strand shown
# T10 sequence: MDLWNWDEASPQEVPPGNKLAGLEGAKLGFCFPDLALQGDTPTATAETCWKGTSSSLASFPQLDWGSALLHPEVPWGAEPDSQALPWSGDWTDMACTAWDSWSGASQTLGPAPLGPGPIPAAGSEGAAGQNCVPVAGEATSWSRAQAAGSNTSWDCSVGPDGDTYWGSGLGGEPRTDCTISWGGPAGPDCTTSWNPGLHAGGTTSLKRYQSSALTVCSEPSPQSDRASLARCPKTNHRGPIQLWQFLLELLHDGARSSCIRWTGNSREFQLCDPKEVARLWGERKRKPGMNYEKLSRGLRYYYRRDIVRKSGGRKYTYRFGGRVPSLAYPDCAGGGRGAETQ
# How it was run: as §1
# [17] = molecular target: T11, ELF3 (Homo sapiens, UniProt P78545 1-371); details: protein: recombinant; tags: N-terminal GST; dsDNA, one strand shown
# T11 sequence: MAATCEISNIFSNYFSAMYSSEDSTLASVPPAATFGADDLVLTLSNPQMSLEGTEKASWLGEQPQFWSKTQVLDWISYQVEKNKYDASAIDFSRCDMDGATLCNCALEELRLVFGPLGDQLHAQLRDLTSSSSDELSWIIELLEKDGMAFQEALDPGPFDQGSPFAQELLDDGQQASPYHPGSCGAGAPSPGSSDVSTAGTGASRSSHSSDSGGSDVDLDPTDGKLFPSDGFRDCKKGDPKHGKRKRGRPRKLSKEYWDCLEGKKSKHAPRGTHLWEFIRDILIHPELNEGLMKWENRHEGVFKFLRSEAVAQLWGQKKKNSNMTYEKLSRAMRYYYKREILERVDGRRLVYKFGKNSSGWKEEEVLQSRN
# How it was run: as §1
# [18] = molecular target: CRX (Homo sapiens, UniProt O43186 1-299); details: protein: recombinant; tags: N-terminal GST; dsDNA, one strand shown
# How it was run: as §1
# [19] = molecular target: ETV1 (Homo sapiens, UniProt P50549 1-477); details: protein: recombinant; tags: N-terminal GST; dsDNA, one strand shown
# How it was run: as §1
# Sequence of HSF1 (Q00613 whole entry): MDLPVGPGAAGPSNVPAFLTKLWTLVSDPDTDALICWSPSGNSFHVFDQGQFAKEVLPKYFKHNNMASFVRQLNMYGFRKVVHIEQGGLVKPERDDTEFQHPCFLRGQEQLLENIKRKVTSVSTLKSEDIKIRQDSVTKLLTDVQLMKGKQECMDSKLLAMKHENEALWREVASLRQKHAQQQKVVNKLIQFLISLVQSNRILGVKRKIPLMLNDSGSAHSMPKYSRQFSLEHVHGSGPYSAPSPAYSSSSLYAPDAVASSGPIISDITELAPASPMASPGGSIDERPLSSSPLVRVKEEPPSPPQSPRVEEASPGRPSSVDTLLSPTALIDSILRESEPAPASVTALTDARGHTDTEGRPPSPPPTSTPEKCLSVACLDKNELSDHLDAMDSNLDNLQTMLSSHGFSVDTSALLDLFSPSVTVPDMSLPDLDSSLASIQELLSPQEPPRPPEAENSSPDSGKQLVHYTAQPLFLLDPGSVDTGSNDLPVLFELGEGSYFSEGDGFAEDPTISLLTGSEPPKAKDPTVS
# Sequence of CRX (O43186 whole entry): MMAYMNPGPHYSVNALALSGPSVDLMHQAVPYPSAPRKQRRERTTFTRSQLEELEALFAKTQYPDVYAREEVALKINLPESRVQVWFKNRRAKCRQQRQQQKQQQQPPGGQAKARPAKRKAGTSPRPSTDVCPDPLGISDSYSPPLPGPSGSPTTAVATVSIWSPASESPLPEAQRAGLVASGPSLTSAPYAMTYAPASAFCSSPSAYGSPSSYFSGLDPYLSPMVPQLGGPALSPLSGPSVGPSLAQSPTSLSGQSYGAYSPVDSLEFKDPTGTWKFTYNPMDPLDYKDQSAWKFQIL
# Sequence of ETV5 (P41161 whole entry): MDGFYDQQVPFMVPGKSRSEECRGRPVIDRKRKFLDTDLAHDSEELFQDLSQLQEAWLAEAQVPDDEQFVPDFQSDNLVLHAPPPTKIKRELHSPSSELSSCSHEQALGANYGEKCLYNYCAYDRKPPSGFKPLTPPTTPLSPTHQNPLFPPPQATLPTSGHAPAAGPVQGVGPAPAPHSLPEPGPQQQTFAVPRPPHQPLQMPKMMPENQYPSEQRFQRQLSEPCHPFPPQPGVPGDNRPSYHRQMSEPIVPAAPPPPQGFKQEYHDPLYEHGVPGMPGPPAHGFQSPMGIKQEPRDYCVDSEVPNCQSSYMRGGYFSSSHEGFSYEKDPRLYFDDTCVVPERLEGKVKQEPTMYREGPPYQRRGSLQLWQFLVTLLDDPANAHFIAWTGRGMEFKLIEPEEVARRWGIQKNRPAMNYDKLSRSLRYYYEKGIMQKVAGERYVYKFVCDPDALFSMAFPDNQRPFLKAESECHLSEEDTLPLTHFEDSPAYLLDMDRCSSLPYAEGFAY
# Sequence of ELF1 (P32519 whole entry): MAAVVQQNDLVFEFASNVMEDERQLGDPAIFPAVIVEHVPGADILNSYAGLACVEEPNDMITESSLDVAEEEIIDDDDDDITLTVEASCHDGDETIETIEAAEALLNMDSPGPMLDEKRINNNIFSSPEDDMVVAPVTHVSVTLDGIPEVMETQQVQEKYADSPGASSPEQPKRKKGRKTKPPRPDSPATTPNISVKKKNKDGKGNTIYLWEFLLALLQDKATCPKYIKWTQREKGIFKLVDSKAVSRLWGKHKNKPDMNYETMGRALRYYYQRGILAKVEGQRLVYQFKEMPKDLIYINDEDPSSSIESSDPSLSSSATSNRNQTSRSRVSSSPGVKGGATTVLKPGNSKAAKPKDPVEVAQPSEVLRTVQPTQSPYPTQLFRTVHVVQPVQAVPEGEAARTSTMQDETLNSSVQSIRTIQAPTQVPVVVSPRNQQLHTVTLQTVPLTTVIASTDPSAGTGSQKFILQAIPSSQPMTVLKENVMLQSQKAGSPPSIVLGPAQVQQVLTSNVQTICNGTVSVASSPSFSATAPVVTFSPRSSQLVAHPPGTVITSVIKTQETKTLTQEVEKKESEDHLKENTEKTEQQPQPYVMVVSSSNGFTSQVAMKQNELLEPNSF
# Sequence of ETV1 (P50549 whole entry): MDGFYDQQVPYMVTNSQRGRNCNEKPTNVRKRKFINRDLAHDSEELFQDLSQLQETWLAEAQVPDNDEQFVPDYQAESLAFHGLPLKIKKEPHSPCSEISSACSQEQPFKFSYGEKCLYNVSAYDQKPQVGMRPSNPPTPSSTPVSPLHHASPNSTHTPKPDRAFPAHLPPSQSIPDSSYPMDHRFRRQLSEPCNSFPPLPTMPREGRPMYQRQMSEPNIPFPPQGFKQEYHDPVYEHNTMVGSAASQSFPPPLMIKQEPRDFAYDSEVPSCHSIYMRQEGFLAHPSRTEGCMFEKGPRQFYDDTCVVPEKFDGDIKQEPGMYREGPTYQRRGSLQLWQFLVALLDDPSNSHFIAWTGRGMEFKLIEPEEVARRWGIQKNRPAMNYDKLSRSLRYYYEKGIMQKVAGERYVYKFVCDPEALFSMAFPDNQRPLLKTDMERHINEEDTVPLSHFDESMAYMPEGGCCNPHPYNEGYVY
# Sequence of SPIB (Q01892 whole entry): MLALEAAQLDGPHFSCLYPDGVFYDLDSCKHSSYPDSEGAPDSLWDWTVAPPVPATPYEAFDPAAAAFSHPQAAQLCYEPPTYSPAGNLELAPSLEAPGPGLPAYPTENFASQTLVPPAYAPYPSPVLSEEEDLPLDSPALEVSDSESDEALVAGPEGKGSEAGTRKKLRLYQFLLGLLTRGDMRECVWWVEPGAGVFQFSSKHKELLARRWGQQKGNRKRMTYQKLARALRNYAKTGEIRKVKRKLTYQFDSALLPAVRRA
# Sequence of ELF4 (Q99607 whole entry): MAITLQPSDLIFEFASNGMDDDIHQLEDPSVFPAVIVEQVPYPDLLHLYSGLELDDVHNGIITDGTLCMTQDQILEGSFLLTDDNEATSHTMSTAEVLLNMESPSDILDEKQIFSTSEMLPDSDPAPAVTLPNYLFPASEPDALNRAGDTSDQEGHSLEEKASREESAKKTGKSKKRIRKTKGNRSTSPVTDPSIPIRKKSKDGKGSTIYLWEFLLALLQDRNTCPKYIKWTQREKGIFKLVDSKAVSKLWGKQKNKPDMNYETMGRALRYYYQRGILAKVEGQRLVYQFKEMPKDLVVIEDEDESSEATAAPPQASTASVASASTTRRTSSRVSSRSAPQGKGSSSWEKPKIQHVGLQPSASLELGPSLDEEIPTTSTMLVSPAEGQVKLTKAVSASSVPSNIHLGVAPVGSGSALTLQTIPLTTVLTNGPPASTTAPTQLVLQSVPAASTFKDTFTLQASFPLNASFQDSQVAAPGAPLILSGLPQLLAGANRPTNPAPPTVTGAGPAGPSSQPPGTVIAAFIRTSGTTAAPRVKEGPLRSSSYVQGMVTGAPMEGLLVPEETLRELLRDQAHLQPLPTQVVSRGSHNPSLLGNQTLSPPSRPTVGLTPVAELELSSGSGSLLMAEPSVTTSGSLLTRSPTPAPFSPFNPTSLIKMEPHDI
sequence,measurement,setting,value
CGGCTC,binding signal,[1],"1.27 fold enrichment (6-mer frequency, TF over GST control)"
same,binding signal,[2],"1.29 fold enrichment (6-mer frequency, TF over GST control)"
same,binding signal,[3],"1.2 fold enrichment (6-mer frequency, TF over GST control)"
same,binding signal,[4],"1.33 fold enrichment (6-mer frequency, TF over GST control)"
same,binding signal,[5],"1.27 fold enrichment (6-mer frequency, TF over GST control)"
same,binding signal,[6],"1.31 fold enrichment (6-mer frequency, TF over GST control)"
same,binding signal,[7],"1.33 fold enrichment (6-mer frequency, TF over GST control)"
same,binding signal,[8],"1.33 fold enrichment (6-mer frequency, TF over GST control)"
same,binding signal,[9],"1.31 fold enrichment (6-mer frequency, TF over GST control)"
same,binding signal,[10],"1.33 fold enrichment (6-mer frequency, TF over GST control)"
same,binding signal,[11],"1.28 fold enrichment (6-mer frequency, TF over GST control)"
same,binding signal,[12],"1.21 fold enrichment (6-mer frequency, TF over GST control)"
same,binding signal,[13],"1.23 fold enrichment (6-mer frequency, TF over GST control)"
same,binding signal,[14],"1.35 fold enrichment (6-mer frequency, TF over GST control)"
same,binding signal,[15],"1.22 fold enrichment (6-mer frequency, TF over GST control)"
same,binding signal,[16],"1.42 fold enrichment (6-mer frequency, TF over GST control)"
same,binding signal,[17],"1.48 fold enrichment (6-mer frequency, TF over GST control)"
same,binding signal,[18],"1.26 fold enrichment (6-mer frequency, TF over GST control)"
same,binding signal,[19],"1.29 fold enrichment (6-mer frequency, TF over GST control)"
